# Laboratory results from ChEMBL document CHEMBL3988442, “University of Dundee, Small-Polar-MMV Screening Library” (2021).
# Target: T1, Aspartate--tRNA(Asp/Asn) ligase (Mycobacterium tuberculosis (strain ATCC 25618 / H37Rv)) (UniProt P9WFW3)
# T1 sequence (whole entry): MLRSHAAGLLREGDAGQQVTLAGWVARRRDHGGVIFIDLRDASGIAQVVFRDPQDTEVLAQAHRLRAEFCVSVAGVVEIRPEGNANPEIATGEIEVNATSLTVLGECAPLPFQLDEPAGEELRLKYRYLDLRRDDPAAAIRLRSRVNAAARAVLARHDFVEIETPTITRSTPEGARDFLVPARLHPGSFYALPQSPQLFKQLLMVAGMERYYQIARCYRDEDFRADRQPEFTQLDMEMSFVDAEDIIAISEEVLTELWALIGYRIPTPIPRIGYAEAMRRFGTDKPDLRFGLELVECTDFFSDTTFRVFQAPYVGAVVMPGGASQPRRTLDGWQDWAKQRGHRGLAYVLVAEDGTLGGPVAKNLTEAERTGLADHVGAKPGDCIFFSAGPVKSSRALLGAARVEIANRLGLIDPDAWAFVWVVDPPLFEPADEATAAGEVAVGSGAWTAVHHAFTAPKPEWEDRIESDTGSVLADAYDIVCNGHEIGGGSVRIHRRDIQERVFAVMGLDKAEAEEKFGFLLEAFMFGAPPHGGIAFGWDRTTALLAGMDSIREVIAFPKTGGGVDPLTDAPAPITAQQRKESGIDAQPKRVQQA
# Test: Assay for Asp RNA synthetase-1 from Mycobacterium tuberculosis
# Assay type: functional
# Set-up: scale not given: in the data most compounds retested in dose-response had high values
# Conditions: 30 µM
row,SMILES,Percent Effect
1,Cc1nn(C)cc1CNC(=O)c1cn(CCC2CCCCN2)nn1 (stereo not given),-2.13%
2,CCc1nc(CNC(=O)Nc2ccc(C(=O)NC)cc2C)cs1,-0.0804%
3,Cc1nccn1CCC1CCCCN1Cc1ccncc1 (stereo not given),-1.16%
4,CC(C)(C)N1CC(C(=O)N2CCN(CCn3cccc3)CC2)CC1=O (stereo not given),1.18%
5,Cc1ccc(C#N)c(N2CCC(c3nccn3Cc3cscn3)CC2)n1,2.26%
6,CCCC(C)CN1CCC(n2cc(C3CCCC3)nn2)CC1 (stereo not given),2.26%
7,CN(CC1(O)CCCN(CCC2CCCCC2)C1=O)C1CCOCC1 (stereo not given),0.172%
8,CNC(=O)Cn1cc(C#N)c(=O)c2cc(Br)ccc21,0.0345%
9,O=C1CCC2(CCN(Cc3cc(F)ccc3Cl)CC2)CN1C1CCCC1,0.0575%
10,Cc1ccsc1CNC(=O)NC1CCCc2c1cnn2CCO (stereo not given),-1.99%
11,Cc1cnn(Cc2cc(F)ccc2F)c1NC(=O)NC1CC1,-1.44%
12,O=c1oc(-c2cccs2)nn1CC(O)c1ccccc1 (stereo not given),1.71%
13,CCS(=O)(=O)c1ccc(N2CCC(NC(=O)CCC(C)C)CC2)cc1,-2.31%
14,CCc1ncc(C(=O)NCCNC(=O)Cc2ccc(F)cc2)s1,-2.42%
15,c1cnn(CC2CCCCN2c2ncnc3sccc23)c1 (stereo not given),2.59%
16,CCCc1nc(N2Cc3cnn(Cc4ccc(F)cc4)c3C2)no1,-0.77%
17,O=C(NCCN1CCOCC1)NCc1ncc(-c2ccccc2)o1,1.62%
18,Cc1nn(C)c(Cl)c1C1CCCN1c1ncnc2sccc12 (stereo not given),-2.03%
19,CN(CCNC(=O)N1CCN(Cc2ccon2)CC1)C1CCCC1,-5.04%
20,CCCS(=O)(=O)N1CCC(NC(=O)c2ccc(Cl)s2)CC1,0.379%

row,SMILES,Percent Effect
1,c1cnn(Cc2nnc(C3CCN(C4CCOCC4)CC3)n2C2CC2)c1,-4.17%
2,CN(C)c1ccc(CCNC(=O)C2CCC(=O)N(C3CCCC3)C2)cc1 (stereo not given),-4.1%
3,CCn1cc(NC(=O)NC2CCCc3c2cnn3CCO)cn1 (stereo not given),-3.64%
4,CC(C)c1nccn1CCCNC(=O)c1ccc(-c2cncnc2)nc1,-1.78%
5,CN(CCO)Cc1nnc(C2CCN(C(=O)c3cccnc3)CC2)n1C,-0.977%
6,Cc1cccc(NC(=O)[C@@H]2CCCN2CC(=O)N2CCCCCC2)n1,-2.13%
7,Cc1cnn(C2CN(Cc3ccc4c(c3)OCCO4)C2)c1,2.19%
8,CC(C)c1ncc(CN2C[C@@H](CN3CCC(CO)CC3)[C@@H](CO)C2)cn1,-1.92%
9,CC(Sc1nnnn1C1CCOCC1)C(=O)NC1CCCCC1 (stereo not given),1.09%
10,O=C(NCCCc1ccncc1)C1CCCN(Cc2ccco2)C1 (stereo not given),2.17%
11,N#Cc1cn(CC(=O)NC2CC2)c2ccc(Br)cc2c1=O,0.517%
12,CCCC(=O)NCc1cc(Br)c(OC)c(OC)c1,-0.862%
13,O=C(NCCc1csc(N2CCCC2)n1)N(C1CCCC1)C1CC1,4.33%
14,Cc1cc(S(=O)(=O)N2CCCc3cc(F)cc(F)c32)sc1C(=O)O,-0.908%
15,CCCOCCN1CCC2(CC1)CC(c1ccccc1)C(=O)N2C (stereo not given),-5.14%
16,CCCNC(=O)CCNC(=O)Cc1nc(-c2ccco2)oc1C,2.08%
17,COc1cccc(-c2noc(-c3ccc(NCC4CC4)nc3)n2)c1OC,-3.57%
18,CSCCC1c2nc[nH]c2CCN1Cc1cc(Cl)ccc1O (stereo not given),0.954%
19,CCC(C)NC(=O)c1ccccc1-n1cnnn1 (stereo not given),-5.94%
20,CS(=O)(=O)NCCC(=O)NC1CCc2nccn2C1 (stereo not given),3.25%
